# In ChEMBL document CHEMBL3433997, “St. Jude Leishmania screening dataset” (2016):
# Key:
# Format in all cases: functional
# [1] = target: Solute carrier family 2, facilitated glucose transporter member 1 (Homo sapiens) (UniProt P11166); assay: ST_JUDE_LEISH: Cytotoxicity at 2uM final concentration against transgenic Leishmania Mexicana promastigotes LmGLUT1 that are glucose transport deficient and complemented with the human glucose transporter GLUT1. Activity is measured by DNA content using SYBR green in vitro
# [2] = target: Hexose transporter 1 (Plasmodium falciparum) (UniProt O97467); assay: ST_JUDE_LEISH: Cytotoxicity at 2uM final concentration against transgenic Leishmania Mexicana promastigotes LmPfHT that are glucose transport deficient and complemented with the Plasmodium falciparum hexose transporter. Activity is measured by DNA content using SYBR green in vitro
# [3] = target: Glucose transporter (Leishmania mexicana) (UniProt O61059); assay: ST_JUDE_LEISH: Cytotoxicity at 2uM final concentration against transgenic Leishmania Mexicana promastigotes LmGT2 that are glucose transport deficient and complemented with the L. Mexicana glucose transporter 2. Activity is measured by DNA content using SYBR green in vitro
# Chain of Solute carrier family 2, facilitated glucose transporter member 1 (Homo sapiens) (P11166 whole entry): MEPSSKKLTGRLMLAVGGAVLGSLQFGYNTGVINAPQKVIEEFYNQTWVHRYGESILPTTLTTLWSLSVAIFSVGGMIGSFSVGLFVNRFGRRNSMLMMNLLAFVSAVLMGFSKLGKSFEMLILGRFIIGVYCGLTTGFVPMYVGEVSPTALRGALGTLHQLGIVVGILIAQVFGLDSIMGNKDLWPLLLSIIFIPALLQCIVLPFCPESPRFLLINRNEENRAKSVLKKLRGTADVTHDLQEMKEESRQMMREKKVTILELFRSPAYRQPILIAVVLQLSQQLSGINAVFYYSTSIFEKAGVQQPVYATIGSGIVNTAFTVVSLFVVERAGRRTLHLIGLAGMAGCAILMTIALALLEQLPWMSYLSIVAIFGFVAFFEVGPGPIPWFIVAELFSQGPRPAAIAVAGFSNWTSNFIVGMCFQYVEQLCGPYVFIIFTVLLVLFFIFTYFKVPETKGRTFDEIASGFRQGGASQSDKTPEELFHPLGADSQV
SMILES,inhibition [1] [%],inhibition [2] [%],inhibition [3] [%]
CC1(C)N=C(N)N=C(N)N1OCCCc1ccccc1,1.22,2.68,2.65
O=C(NCc1cccc(F)c1)Nc1ccc(-c2ccc(-c3nc4cc(C(F)(F)F)ccc4[nH]3)cc2)cc1,0.8,-0.45,1.77
N#Cc1cncc(-c2nc3c(N4CCN(c5cnccn5)CC4)cccc3n2CCNCc2ccccc2)c1,2.77,1.47,-3.33
O=C(Nc1ccc(C(F)(F)F)cc1)NC1CCN(c2ccnc3cc(Cl)ccc23)CC1,6.47,6.26,4.68
CN(C)c1ccc(CN2CCC(CNC(=O)c3cc(-c4cccc(F)c4)cs3)C2)cc1 (stereo unspecified),-1.95,-1.31,-9.42
O=C(Nc1ccc(CN2CCCCC2)cc1)c1ccc(COc2ccc([N+](=O)[O-])cc2)o1,4.55,3.4,0.44
O=C(Nc1cccc(C(F)(F)F)c1)c1ccc(S(=O)(=O)NCC2CCCN(CC3CCCCC3)C2)cc1 (stereo unspecified),1.23,0.41,-0.91
O=C(Cc1ccccc1)NC(CCN1CCC(N(C2CC2)S(=O)(=O)c2cccc(C(F)(F)F)c2)CC1)c1ccc(Cl)c(Cl)c1 (stereo unspecified),5.55,3.86,3.73
COc1ccc(C(=O)Nc2cc(Cl)c3c(c2)C2CCCN2CC3)cc1C(F)(F)F (stereo unspecified),3.22,2.02,-1.06
O=C(C1CCCCC1)N1CCOC(CCN2CCC(c3ccccc3)CC2)(c2ccc(Cl)c(Cl)c2)C1 (stereo unspecified),15.2,16.1,13.5
O=C(Nc1ccc(OC2CCN(Cc3ccsc3)C2)c(Cl)c1)c1ccco1 (stereo unspecified),0.28,1.35,0.21
Cn1cc(C(=O)Nc2cccc(-c3cccc(-c4nc5cc(F)ccc5[nH]4)c3)c2)n(C)c1=O,8.03,5.98,5.83
